The values that follow come from PubChem BioAssay (Tox21).

Where “and” joins values, the source holds several entries; their conditions need not be identical. Equal entries are not always repeated. Results filed as inconclusive are left out. A call without a number means that no potency is given here. Some compounds were tested as several samples or in several runs, with calls that do not always agree. Calls of active or inactive are those of the source. Calls follow the shape of the dose curve; as a rule, active = well fitted curve in the direction sought with a large enough effect in the repeat runs; inconclusive = weak or mixed curves; inactive = no such curve, though single readings can be large; an effect the other way counts as inactive or inconclusive. Starred links: 1 amine or outer side, 2 acyl side, 3 side chain; linkers in the order of their positions; H or OH if unused. Positions of bridges follow the written chain, without caps; N, C: chain ends. Non-standard residues stand in square brackets, D forms with d. Residues, ends and D or L forms follow the SMILES beside them. Chains are numbered I, II in the order given. Actinocin(9to1) = Cc1c2oc3c(C)ccc(C(=O)[*:1])c3nc-2c(C(=O)[*:2])c(N)c1=O; NMeV = CN[C@H](C(=O)O)C(C)C; Sar = CNCC(=O)O
Potency is read from the fitted curve at half-maximal effect.

The first assay in a line: A CellTox Green Cytotoxicity Assay to monitor cytotoxicity in HEK293 cells - 24 hour (AID 1224875). Also: nearly all actives have a fitted effect of over 45% in size. The settings on record: CellTox Green fluorescence; series mostly up to 76.8 µM. The essentials: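 Real-time, in one plate: 600 HEK293 cells/well with dead-cell DNA dye, pinned compound after 5 h, 37 C incubation over 40 h; viable cells give no appreciable fluorescence.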
Consider `CC(C)(C)NCC(O)c1cc(O)cc(O)c1` (stereo unspecified), for which the Potency result was “inactive”.
On the same count and under the same terms, the entry for `Cc1c2oc3c(C)ccc(C(=O)N[C@@H]4C(=O)N[C@H](C(C)C)C(=O)N5CCC[C@H]5C(=O)N(C)CC(=O)N(C)[C@@H](C(C)C)C(=O)O[C@@H]4C)c3nc-2c(C(=O)N[C@@H]2C(=O)N[C@H](C(C)C)C(=O)N3CCC[C@H]3C(=O)N(C)CC(=O)N(C)[C@@H](C(C)C)C(=O)O[C@@H]2C)c(N)c1=O` (I: T[dV]P[Sar][NMeV] / II: T[dV]P[Sar][NMeV]; ester I:1-I:C, II:1-II:C; linker I:N-II:N via Actinocin(9to1)) is “inactive”; for `C#CC(C)(CC)OC(=O)c1ccccc1C(=O)O` (stereo unspecified) it is “inactive”.
Same read-out and setting: to `CC(C)(C)NCC(O)COc1ccccc1OCC1CCCO1` (stereo unspecified) belongs “inactive”; to `COc1ccc(Cc2cnc(N)nc2N)cc1OC`, “inactive”.
The same measure, in the same setting: to `C=CS(=O)(=O)O` belongs “inactive”; to `CC(=O)C1=C(C)[C@@H]2C[C@@]3(C1)[C@H](C)CC[C@H]3C2(C)C`, “inactive”.
On to `O=S(=O)(O)c1ccc2nc(-c3ccccc3)[nH]c2c1`, for which the Potency entry is “inactive”.
Consider `Cc1scc2c1N(C(=O)CN1CCN(C)CC1)c1ccccc1NC2=O`, for which the Potency entry is “inactive”.
Still for that read-out and setting: to `COC(c1ccccc1)(c1ccccc1)[C@H](Oc1nc(C)cc(C)n1)C(=O)O` belongs “inactive”; to `OCCN1CCNCC1`, “inactive”; to `C1COC(NC(C2CC2)C2CC2)=N1`, “inactive”.
On the same count and under the same terms, the figure for `Cc1cc(OCCOCC[N+](C)(C)Cc2ccccc2)ccc1C(C)(C)CC(C)(C)C` is 21.7 µM (active) and 23.9 µM (active); for `CC(=O)CC(=O)Nc1ccc2[nH]c(=O)[nH]c2c1` it is “inactive”.
For `CCN(CC)C(=O)Nc1ccc(OCC(O)CNC(C)(C)C)c(C(C)=O)c1` (stereo unspecified), the Potency result was “inactive”.
With `CCCOC(=O)c1cc(O)c(O)c(O)c1`, the Potency entry was “inactive”.
`CN1C(=O)c2ccc([N+](=O)[O-])cc2C1=O`: the Potency entry is “inactive”.
On the same count and under the same terms, to `CC(C)(C)c1ccccc1` belongs “inactive”.
Same read-out and setting: the entry for `Nc1nc2ccccc2[nH]1` is “inactive”; for `c1ccc2c(c1)CCCC2C1=NCCN1` (stereo unspecified) it is “inactive”; for `O=C(Cl)c1cccc(C(=O)Cl)c1` it is “inactive”.
Still for that read-out and setting: to `CCc1cc(C(C)(C)C)c(O)c(C(C)(C)C)c1` belongs 21.9 µM (active); to `CC[C@@H](N)CO`, “inactive”; to `Cc1ccc(-c2cc(C(F)(F)F)nn2-c2ccc(S(N)(=O)=O)cc2)cc1`, “inactive”.
On to `CCCCCCCCCCCCCC[P+](CCCC)(CCCC)CCCC`, for which the Potency is 12.2 µM (active) and 17.4 µM (active).
For the compound `CCC(CO)(CO)COCC(CC)(CO)CO`, the Potency result is “inactive”.
Same read-out and setting: to `Nc1cc(S(=O)(=O)O)cc2cc(S(=O)(=O)O)cc(O)c12` belongs “inactive”; to `O=C(O)Cn1cnnn1`, “inactive”; to `Oc1ccc(Cl)cc1Cc1cc(Cl)ccc1O`, “inactive”.
Turning to `c1cnc2cc3c(cc2n1)C1CNCC3C1`, the Potency entry is “inactive”.
On to `C=C(C)C(=O)O`, for which the Potency result is “inactive”.
On the same count and under the same terms, to `CCN(CC)CCOc1ccc(/C(=C(\Cl)c2ccccc2)c2ccccc2)cc1` belongs 31.6 µM (active) and 23.9 µM (active); to `NCCCCCC(=O)O`, “inactive”.
Still for that read-out and setting: the entry for `CC(C)CCOC(=O)c1ccc(N(C)C)cc1` is “inactive”.
The same measure, in the same setting: to `CCN(CC)c1ccc2c(C)cc(=O)oc2c1` belongs “inactive”.
On to `CCCNC(C)C(=O)Nc1ccccc1C` (stereo unspecified), for which the Potency result was “inactive”.
Same read-out and setting: the entry for `CCOC(=O)C(C)C(C)=O` (stereo unspecified) is “inactive”.

The next assay is described as follows: A CellTox Green Cytotoxicity Assay to monitor cytotoxicity in HepG2 cells - 16 hour (AID 1224876). Also: nearly all actives have a fitted effect of over 45% in size. The settings on record: CellTox Green fluorescence; series mostly up to 76.8 µM. The essentials: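 Cytotoxicity was tracked as dead-cell DNA fluorescence in HepG2 cells treated with test compounds at 37 C; each time-point value comes from one kinetic series spanning 0, 8, 16, 24, 32 and 40 h.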
`Cc1c2oc3c(C)ccc(C(=O)N[C@@H]4C(=O)N[C@H](C(C)C)C(=O)N5CCC[C@H]5C(=O)N(C)CC(=O)N(C)[C@@H](C(C)C)C(=O)O[C@@H]4C)c3nc-2c(C(=O)N[C@@H]2C(=O)N[C@H](C(C)C)C(=O)N3CCC[C@H]3C(=O)N(C)CC(=O)N(C)[C@@H](C(C)C)C(=O)O[C@@H]2C)c(N)c1=O` (I: T[dV]P[Sar][NMeV] / II: T[dV]P[Sar][NMeV]; ester I:1-I:C, II:1-II:C; linker I:N-II:N via Actinocin(9to1)): the Potency entry is “inactive”.
For `C#CC(C)(CC)OC(=O)c1ccccc1C(=O)O` (stereo unspecified), the Potency result was “inactive”.
On the same count and under the same terms, to `COc1ccc(Cc2cnc(N)nc2N)cc1OC` belongs “inactive”; to `CC(=O)C1=C(C)[C@@H]2C[C@@]3(C1)[C@H](C)CC[C@H]3C2(C)C`, “inactive”.
Still for that read-out and setting: to `Cc1scc2c1N(C(=O)CN1CCN(C)CC1)c1ccccc1NC2=O` belongs “inactive”; to `COC(c1ccccc1)(c1ccccc1)[C@H](Oc1nc(C)cc(C)n1)C(=O)O`, “inactive”; to `Cc1cc(OCCOCC[N+](C)(C)Cc2ccccc2)ccc1C(C)(C)CC(C)(C)C`, 19.4 µM (active) and 15.1 µM (active).
Consider `CC(=O)CC(=O)Nc1ccc2[nH]c(=O)[nH]c2c1`, for which the Potency entry is “inactive”.
Same read-out and setting: the entry for `CCc1cc(C(C)(C)C)c(O)c(C(C)(C)C)c1` is “inactive”.
Still for that read-out and setting: to `Nc1cc(S(=O)(=O)O)cc2cc(S(=O)(=O)O)cc(O)c12` belongs “inactive”.
As for `CCN(CC)CCOc1ccc(/C(=C(\Cl)c2ccccc2)c2ccccc2)cc1`, the Potency was 31.6 µM (active) and 21.3 µM (active).
Still for that read-out and setting: to `NCCCCCC(=O)O` belongs “inactive”; to `CCCNC(C)C(=O)Nc1ccccc1C` (stereo unspecified), “inactive”.

A short description of a further assay: qHTS RealTime-Glo MT Cell Viability Assay in HepG2 cells - 32 hour (AID 1224877). Also: nearly all actives have a fitted effect of over 55% in size. Conditions: RealTime-Glo luminescence; series mostly up to 76.8 µM. The essentials:
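Viability was tracked continuously by NanoLuc luminescence from prosubstrate reduced by living HepG2 cells, at successive time points over 40 h of compound exposure. Cells with reagent were preincubated 5 h at 37 °C before compound addition.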
(In general: In qHTS, concentration-response curves come from the screen itself.)
In the case of `CC(C)(C)NCC(O)c1cc(O)cc(O)c1` (stereo unspecified), the Potency entry was “inactive”.
Still for that read-out and setting: to `C#CC(C)(CC)OC(=O)c1ccccc1C(=O)O` (stereo unspecified) belongs “inactive”.
Still for that read-out and setting: the entry for `CC(C)(C)NCC(O)COc1ccccc1OCC1CCCO1` (stereo unspecified) is “inactive”.
Still for that read-out and setting: to `COc1ccc(Cc2cnc(N)nc2N)cc1OC` belongs “inactive”; to `C=CS(=O)(=O)O`, “inactive”; to `CC(=O)C1=C(C)[C@@H]2C[C@@]3(C1)[C@H](C)CC[C@H]3C2(C)C`, “inactive”.
With `O=S(=O)(O)c1ccc2nc(-c3ccccc3)[nH]c2c1`, the Potency result is “inactive”.
Still for that read-out and setting: to `Cc1scc2c1N(C(=O)CN1CCN(C)CC1)c1ccccc1NC2=O` belongs “inactive”; to `COC(c1ccccc1)(c1ccccc1)[C@H](Oc1nc(C)cc(C)n1)C(=O)O`, “inactive”.
For `OCCN1CCNCC1`, the Potency entry was “inactive”.
For the compound `C1COC(NC(C2CC2)C2CC2)=N1`, the Potency result is “inactive”.
The same measure, in the same setting: to `Cc1cc(OCCOCC[N+](C)(C)Cc2ccccc2)ccc1C(C)(C)CC(C)(C)C` belongs 13.7 µM (active) and 9.52 µM (active).
The same measure, in the same setting: to `CC(=O)CC(=O)Nc1ccc2[nH]c(=O)[nH]c2c1` belongs “inactive”; to `CCN(CC)C(=O)Nc1ccc(OCC(O)CNC(C)(C)C)c(C(C)=O)c1` (stereo unspecified), “inactive”; to `CCCOC(=O)c1cc(O)c(O)c(O)c1`, “inactive”.
The same measure, in the same setting: the entry for `CN1C(=O)c2ccc([N+](=O)[O-])cc2C1=O` is “inactive”; for `CC(C)(C)c1ccccc1` it is “inactive”.
As to `Nc1nc2ccccc2[nH]1`, the Potency result was “inactive”.
`c1ccc2c(c1)CCCC2C1=NCCN1` (stereo unspecified): the Potency result is “inactive”.
Still for that read-out and setting: the entry for `O=C(Cl)c1cccc(C(=O)Cl)c1` is “inactive”; for `CCc1cc(C(C)(C)C)c(O)c(C(C)(C)C)c1` it is “inactive”; for `CC[C@@H](N)CO` it is “inactive”.
Still for that read-out and setting: the figure for `Cc1ccc(-c2cc(C(F)(F)F)nn2-c2ccc(S(N)(=O)=O)cc2)cc1` is 49 µM (active) and inactive; for `CCCCCCCCCCCCCC[P+](CCCC)(CCCC)CCCC` it is 21.8 µM (active) and 12.3 µM (active).
On the same count and under the same terms, to `CCC(CO)(CO)COCC(CC)(CO)CO` belongs “inactive”; to `Nc1cc(S(=O)(=O)O)cc2cc(S(=O)(=O)O)cc(O)c12`, “inactive”; to `O=C(O)Cn1cnnn1`, “inactive”.
On to `Oc1ccc(Cl)cc1Cc1cc(Cl)ccc1O`, for which the Potency was 49.9 µM (active).
The same measure, in the same setting: to `c1cnc2cc3c(cc2n1)C1CNCC3C1` belongs “inactive”.
Same read-out and setting: to `C=C(C)C(=O)O` belongs “inactive”.
Same read-out and setting: the figure for `CCN(CC)CCOc1ccc(/C(=C(\Cl)c2ccccc2)c2ccccc2)cc1` is 19.9 µM (active) and 23.9 µM (active).
Turning to `NCCCCCC(=O)O`, the Potency entry is “inactive”.
In the case of `CC(C)CCOC(=O)c1ccc(N(C)C)cc1`, the Potency result is “inactive”.
The same measure, in the same setting: to `CCN(CC)c1ccc2c(C)cc(=O)oc2c1` belongs “inactive”; to `CCCNC(C)C(=O)Nc1ccccc1C` (stereo unspecified), “inactive”; to `CCOC(=O)C(C)C(C)=O` (stereo unspecified), “inactive”.
